# Hits are enriched below; roughly 4.2% of the tested compounds scored in any of these assays.
# D1 agonist – Allosteric Agonists of the Human D1 Dopamine Receptor: qHTS; D(1A) dopamine receptor (Homo sapiens), P21728; HEK293 T-REx D1 cells, calcium flux, agonist mode; activation, % at 2 µM; actives 1% (n = 360,000); in the data active means activation above about 30%; further: 0% is about no effect
#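 Inducible HEK293 T-REx D1 cells, force-coupled to calcium signalling, were plated at 4000 cells/well with tetracycline and held overnight at 30 C. After no-wash calcium dye loading, compound-evoked calcium rise over 180 s flagged agonists.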
# D1 antag – Antagonist of Human D 1 Dopamine Receptor: qHTS | HEK293 TREx D1 cells, calcium flux, dopamine EC80; stronger effect = lower value | actives 3.2% (n = 360,000) | D(1A) dopamine receptor (Homo sapiens), P21728 | activity change, negative = inhibition, % at 10 µM; in the data active means activity change below about -30%; further: on the % scale 0 is the no-effect control and ±100 the full control effect
#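 Kinetic fluorescence of a calcium dye serves as the read-out. D1-expressing Hek293 Trex cells, induced overnight at 30 C, are exposed to compound for 180 s before an EC80 dopamine addition, then read 180 s further.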
# TRPV1 ag – HTS Assay for Compounds that Act as Agonists of the Vanilloid Receptor 1. AID 540275, 2011. TRPV1-expressing cells, Fluo-8 calcium influx, agonist mode. actives 0.19% (n = 320,000). activation, % at 8.33 µM; in the data active means activation above about 80%; inconclusive means between about 30% and that limit; further: 0% is about no effect
# Target sequence (Q8NER1 whole entry, looked up): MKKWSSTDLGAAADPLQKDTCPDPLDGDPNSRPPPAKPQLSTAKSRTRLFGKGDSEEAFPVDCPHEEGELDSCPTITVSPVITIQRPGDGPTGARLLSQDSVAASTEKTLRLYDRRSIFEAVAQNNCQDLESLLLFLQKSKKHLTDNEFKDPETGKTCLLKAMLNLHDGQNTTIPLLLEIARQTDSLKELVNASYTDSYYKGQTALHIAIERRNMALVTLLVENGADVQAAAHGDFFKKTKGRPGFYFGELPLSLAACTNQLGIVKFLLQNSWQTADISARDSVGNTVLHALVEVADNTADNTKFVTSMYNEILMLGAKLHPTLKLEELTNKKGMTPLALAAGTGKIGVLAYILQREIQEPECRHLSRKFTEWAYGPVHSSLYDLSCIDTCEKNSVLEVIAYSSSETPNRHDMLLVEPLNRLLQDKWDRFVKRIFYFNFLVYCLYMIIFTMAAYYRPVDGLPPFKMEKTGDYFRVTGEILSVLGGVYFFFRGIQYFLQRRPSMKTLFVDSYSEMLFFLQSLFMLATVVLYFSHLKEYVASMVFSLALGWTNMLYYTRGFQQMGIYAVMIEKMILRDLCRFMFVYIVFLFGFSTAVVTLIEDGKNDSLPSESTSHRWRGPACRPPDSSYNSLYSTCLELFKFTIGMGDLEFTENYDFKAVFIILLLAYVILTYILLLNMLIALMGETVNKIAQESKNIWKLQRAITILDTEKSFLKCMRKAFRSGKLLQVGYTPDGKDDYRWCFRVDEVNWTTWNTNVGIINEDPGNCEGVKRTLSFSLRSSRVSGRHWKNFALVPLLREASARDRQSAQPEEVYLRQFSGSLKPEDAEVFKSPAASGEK
#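 Fluo-8 calcium influx in TRPV1-expressing cells, kinetic read (ex 480/em 520 nm). Compound added and read 3 min for agonist activity, followed by capsaicin at EC20 final and 2 min further read for enhancement.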
# TRPV1 potentiator – HTS Assay for Compounds that Act as Potentiators of the Vanilloid Receptor 1; actives 0.02% (n = 320,000); AID 540277, 2011; potentiation, % at 8.33 µM; TRPV1-expressing cells, Fluo-8 calcium influx, capsaicin EC20 potentiation; Transient receptor potential cation channel subfamily V member 1 (Homo sapiens), Q8NER1; in the data active means potentiation above about 80%; inconclusive means between about 30% and that limit; further: 0% is about no effect
#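 Fluo-8 calcium influx in TRPV1-expressing cells, kinetic read (ex 480/em 520 nm). Compound added and read 3 min for agonist activity, followed by capsaicin at EC20 final and 2 min further read for enhancement.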
# D1 PAM – Potentiators of Human D1 Dopamine Receptor: qHTS; D(1A) dopamine receptor (Homo sapiens), P21728; HEK293 TREx D1 cells, calcium flux, dopamine EC20 potentiation; potentiation, % at 10 µM; actives 0.036% (n = 360,000); in the data active means potentiation above about 30%; further: 0% is about no effect
# Numbers without * were called inactive; ? = inconclusive; . = no result given.
SMILES,D1 agonist,D1 antag,TRPV1 ag,TRPV1 potentiator,D1 PAM
N#CCN1CCN(c2ccc(C(F)(F)F)cc2)CC1,1,-50*,2,3,-9
O=C(CCCN1CCC(n2c(=O)[nH]c3ccccc32)CC1)c1ccc(F)cc1,0,-44*,2,-9,-6
O=C1NC(=O)C(=C/C=C/c2coc3ccc(Br)cc3c2=O)C(=O)N1,83*,1,21,3,-2
COc1ccc(OCC(=O)N2CCN(Cc3cccc(OC)c3OC)CC2)cc1,1,-14,.,.,-1
COc1ccc(/C=C/c2nc3ccccc3c(=O)n2-c2ccc(C)cc2)cc1O,-5,-5,.,.,0
CCCC1=Nc2cc(C(=O)NC3CCC(C)CC3)ccc2Sc2ccccc21 (stereo not drawn),3,14,.,.,-1
CCN(CC)c1ccc(/C=C2\C(=O)NC(=O)N(Cc3ccco3)C2=O)cc1,2,-46*,-2,8,-4
COc1cc(OC)c(OC)cc1CNCCc1ccc(OC)c(OC)c1,2,-4,1,1,-1
CN1CCc2cccc(Cl)c2CC1,0,-64*,-1,-6,-7
COc1ccc(CNCCc2c(C)[nH]c3ccc(OC(F)(F)F)cc23)c(OC)c1,99*,-55*,13,20,-2
O=C(Nc1ccc(Cl)cc1)OC1CN2CCC1CC2 (stereo not drawn),30*,-15,14,-25,-8
Ic1ccccc1CN[C@@H]1C2CCN(CC2)[C@@H]1C(c1ccccc1)c1ccccc1,84*,-31*,-2,15,24
C=C1C2C[C@H](O)C(C)(C)[C@@]2(O)[C@H](O)C[C@]23C[C@@](C)(O)[C@H](CC[C@H]12)[C@H]3OC(C)=O (stereo partly drawn),0,-34*,-4,9,-3
O=C1NC(=O)N(Cc2ccc(F)cc2)C(=O)/C1=C\C=C\c1ccco1,13,-4,14,9,3
CC(=O)c1ccc(-c2ccccc2)cc1,1,-34*,16,-2,-9
CN(C)C(=O)Oc1ccc(OCc2nc3ccccc3[nH]2)cc1,16,-48*,-1,4,-8
Cc1ccc(-n2c(/C=C/c3cccs3)nc3ccccc3c2=O)cc1C,2,-6,.,.,2
CN1C(=O)C(Cc2c[nH]c3ccccc23)C(=O)N(C)C1=O,5,5,-2,7,-1
N#Cc1cc2c(nc1SCC(=O)Nc1ccc(OC(F)(F)F)cc1)C1CCN2CC1,21,-20,.,.,0
Cc1ccccc1N1C(=O)/C(=C/c2ccco2)C(=O)NC1=S,0,-16,0,5,-3
COc1ccc(-c2nc(CN3C(=O)CN=C(c4ccccc4)c4ccccc43)c(C)o2)cc1,13,-23,.,.,-4
O=C(OCC(=O)c1ccc([N+](=O)[O-])cc1)/C(=C/c1ccc(Cl)cc1)NC(=O)c1ccccc1,3,-34*,-3,-11,2
O=C(COc1ccccc1Cl)N1CCN(CCc2ccncc2)CC1,10,4,.,.,-1
CC(C)NC(C)C(=O)c1ccc2ccccc2c1 (stereo not drawn),1,-34*,-5,14,-4
Cc1oc2cc3oc(=O)c(CCC(=O)N4CCCCC4)c(C)c3cc2c1C,10,-22,.,.,-2
SMILES,D1 agonist,D1 antag,TRPV1 ag,TRPV1 potentiator,D1 PAM
CCN(CC)CCNCC(=O)Nc1ccc(Cl)cc1C(=O)c1ccccc1,1,-38*,0,-1,-4
Cc1ccc(NC(=O)Cn2cc(C(=O)c3ccccc3)c3ccccc32)cc1,11,-12,.,.,-8
CCOc1cccc(=NC2CCCCC2)c2c(C)n(C)c(C)c12,22,-11,3,1,-14
C[n+]1c(-c2ccccc2)c2cc(N)ccc2c2ccc(N)cc21,27,1,8,-1,-6
CS(=O)(=O)N1CCCC(C(=O)N2CCC3(CC2)OCCO3)C1 (stereo not drawn),1,-34*,-1,10,-1
CCc1ccccc1N1C(=O)/C(=C/c2ccc(N3CCN(C)CC3)o2)C(=O)NC1=S,71*,2,10,3,-4
O=C(c1cc(F)ccc1F)C1CCCN(Cc2ccc3nonc3c2)C1 (stereo not drawn),0,-31*,18,-6,6

# Assay outcomes (PubChem BioAssay)
